Changes are numbered by the printed parent chain. Whole data set: some 5,800 sequences, median “enrichment r” near 0.68, cut for the highest 2% near 11. The sample holds the highest values, similar sequences and a random draw of the others, so the mix is not that of the screen.
T1: UNK ZnF1-6 (called full-length) (human, UniProt Q9C0B0 30-357)
T1 sequence: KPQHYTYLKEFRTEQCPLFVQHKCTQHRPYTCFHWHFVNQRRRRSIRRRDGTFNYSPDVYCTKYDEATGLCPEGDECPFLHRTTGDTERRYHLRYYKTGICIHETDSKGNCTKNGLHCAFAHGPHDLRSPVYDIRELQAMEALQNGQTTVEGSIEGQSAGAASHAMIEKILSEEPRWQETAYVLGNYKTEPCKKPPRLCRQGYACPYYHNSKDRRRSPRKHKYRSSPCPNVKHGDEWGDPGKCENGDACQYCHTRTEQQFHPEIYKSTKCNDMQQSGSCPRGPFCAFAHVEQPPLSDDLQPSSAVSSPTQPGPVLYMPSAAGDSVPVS

B1: chr1:17067933:17068034:-|3pUTR|ENSG00000117115|msi1|FALSE|unique (ssRNA)
RNA: GGGAGUUCUACAGUCCGACGAUCACAUAAGGACCCUGGCCUACCCUCCAGCCCAACAGCCAGUUCUGGGUCAGCUGCCAACUUAGGGGUGGUUUGAUUAUCCCAUUGAAAUUCACCAGUGCCUUUGCCAAAGACCCUCUCAUUCAACAGAGGAUUGAGCAUCA
B2: chr12:104760787:104760888:+|3pUTR|ENSG00000171310|unk|FALSE|unique (ssRNA)
RNA: GGGAGUUCUACAGUCCGACGAUCUUCUUUUCUAAUGGCAUUGAAACUUUAAAAAAAAUGGAUUCAACUGUUUUUGCAGAAUGUAGAAAGUAUUCUGUGUCCUUGGUUAAAGAAAUCCACUUGUGAAGUGUGCCUGGAAAAUGACAACAGAGGAUUGAGCAUCA
B3: chr17:80395157:80395266:+|3pUTR|ENSG00000173821|unk|FALSE|bound_elsewhere (ssRNA)
RNA: GGGAGUUCUACAGUCCGACGAUCCUUCAAAGCCUUAACUGUCAAAUCUUGCAUUAUCUUGUUUGUACAGAAAUAUACUGGCCUAGCAGAGGCAAAAAAAAAAAAAAUGAAUUUUAUUUUACUUGUCACACCUGUCUUAAUAAACAACAGAGGAUUGAGCAUCA
B4: chr10:117282838:117282939:-|3pUTR|ENSG00000165650|unk|FALSE|bound_elsewhere (ssRNA)
RNA: GGGAGUUCUACAGUCCGACGAUCCCCCUUGUGUUAUUUUUCUUCCUCUUGGUUUUUGAAUUAGUGUUAAAUAGAAUACUGUCUAGAUUCUUAAAAUAUUUUCAUUUCCAUCAUGGUUAUAACAAAUUUGCUGCAUGCCCAAACCAACAGAGGAUUGAGCAUCA
B5: chr2:227556236:227556337:+|3pUTR|ENSG00000173744|msi1|FALSE|bound_elsewhere (ssRNA)
RNA: GGGAGUUCUACAGUCCGACGAUCUGUUGAAUGCCUUUUUGCAAUGAUGACUGAGUUGUUAUCAUAGUAUUUUAAAACCUGUAUAGUGUUUUAGACUUGUUAAAACAUUGCUGUCUAGUGUACAUCUAGCUAAAAGUGUGGUUUCAACAGAGGAUUGAGCAUCA
B6: chr7:123541454:123541562:-|3pUTR|ENSG00000128609|unk|total|mutant (ssRNA)
RNA: GGGAGUUCUACAGUCCGACGAUCUCCACCGUGUCAUUUUAUUUCCGUCAUUAUUGAAUUAUACCAUUUACUCUGUUUUCUUACCGUCUUAAUUUUAUUAUAUUUUGUUGUUACUGUAUUAUAUUUGAAAACCUUCAAAUCCGACAACAGAGGAUUGAGCAUCA
B7: chr7:123541454:123541562:-|3pUTR|ENSG00000128609|unk|FALSE|unique (ssRNA)
RNA: B6 RNA with C28U, C29A, C44U, C45A, C83U, C84A, C140U, C141A
B8: chr6:11183298:11183399:-|3pUTR|ENSG00000111859|msi1|total|mutant (ssRNA)
RNA: GGGAGUUCUACAGUCCGACGAUCACAUUUCACAUUUUUAAAACCAAAUGUUCAAUCUGUAUUACUCUUUGCCGUCUUGUAUGCCGAGGCUAUUUUUAAAUCAUUAAAUUUUCCGAUCUCUGUUUUCACCGCCACUGGGUUUUCCAACAGAGGAUUGAGCAUCA
B9: ENSG00000033178:stop:overlap|stop_codon|ENSG00000033178|stop_codon|NA|stop_codon (ssRNA)
RNA: GGGAGUUCUACAGUCCGACGAUCCUAUUGAAAUUUAUGGCUGUCCGAAUAUUUGUUUGUUAAUACAUAAGUGUUCUGUAUAUUAGUAUUCUCUUAUCCUUCACAUCCAGCUUUGCUACUCUGUGGCAUUAGACAACUUUUUUCCAACAGAGGAUUGAGCAUCA
B10: chr19:811491:811550:+|3pUTR|ENSG00000011304|msi1_unk|FALSE|overlapping (ssRNA)
RNA: GGGAGUUCUACAGUCCGACGAUCUAGCAAUAUUUCCAGUUGACCAAAUAUUCUAAUCUUUUUUCAUUUAUAUGCAAAAGAAAUAGUUUUAAGUAACUUUUUAUAGCAAGAUGAUACAAUGGUAUGAGUGUAAUCUAAACUUCCCAACAGAGGAUUGAGCAUCA
B11: chr5:159157431:159157536:-|3pUTR|ENSG00000145860|unk|FALSE|bound_elsewhere (ssRNA)
RNA: GGGAGUUCUACAGUCCGACGAUCCAAAAAGUGUUUUUCAGACCUCGGUAUUCCUAAUGUGGGAUGUGACUUUAUUUUAUUUUUAGUAGCAAAUUUGGAUGUAGACUGACAGACAUAGCUGAAUGUCUUAAUAAAUUUAAAUUUCAACAGAGGAUUGAGCAUCA
B12: chr5:159157431:159157536:-|3pUTR|ENSG00000145860|unk|total|mutant (ssRNA)
RNA: B11 RNA with U83C, A84C, U86C, A87C, U101C, A102C, U115C, A116C
B13: chr7:111727939:111728040:-|3pUTR|ENSG00000128512|unk|FALSE|unique (ssRNA)
RNA: GGGAGUUCUACAGUCCGACGAUCAAGUGGUAAAUAGUGAUAAAGACUCCUUUUGUACCUUUUUAUGUUCACUUUUUUUUAUAUAGUUUAAUCUUAAAACCAAUACGAUAUUGUCAAACGAUACAAUGUGUGACAAUGUUGUAUCAACAGAGGAUUGAGCAUCA
B14: chr7:111727939:111728040:-|3pUTR|ENSG00000128512|unk|total|mutant (ssRNA)
RNA: B13 RNA with U34C, A35C, U83C, A84C

Each binder was assayed against T1, UNK ZnF1-6 (called full-length) (assay: nsRBNS (natural sequence RNA bind-n-seq); RBNS binding buffer (assumed for nsRBNS): 25 mM Tris pH 7.5, 150 mM KCl, 3 mM MgCl2, 0.01% Triton X-100, 500 ug/ml BSA, 20 U/ml SUPERase-In, 4 C; UNK is unkempt and MSI1 is Musashi-1; names of the RNAs are library labels; protein concentration not given here; high values mean tight binding).

Row | Binder | binding signal [enrichment R]
1 | B1 | 0.896
2 | B2 | 0.431
3 | B3 | 0.564
4 | B4 | 3.48
5 | B5 | 0.596
6 | B6 | 17
7 | B7 | 150
8 | B8 | 1.08
9 | B9 | 0.919
10 | B10 | 0.832
11 | B11 | 11.8
12 | B12 | 0.813
13 | B13 | 21.5
14 | B14 | 2.33

From publication PMC12136788
